Results: PubChem BioAssay (NCATS)
Inconclusive results are not listed. Active and inactive are the calls of the source. Calls come from the whole dose curve; as a rule, active = well fitted curve in the direction sought with a large enough effect; inconclusive = small, poorly fitted or top-dose-only effect, or another doubt; inactive = no such curve, though single readings can be large; an effect the other way counts as inactive or inconclusive.

Assays:
[1] = qHTS of pediatric cancer cell lines to identify multiple opportunities for drug repurposing: Primary screen for Saos-2 cells (AID 1347097); note: nearly all actives have a fitted effect of over 40% in size
Summary of the method: (§1)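 Readout: CellTiter-Glo luminescence, 48 h treatment. Controls DMSO (neutral) and bortezomib 2.3 µM final (positive). Potency and efficacy taken from primary-screen concentration-response curves.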

[2] = qHTS of pediatric cancer cell lines to identify multiple opportunities for drug repurposing: Primary screen for NB1643 cells (AID 1347099); note: nearly all actives have a fitted effect of over 50% in size
Summary of the method: as §1

[3] = qHTS of pediatric cancer cell lines to identify multiple opportunities for drug repurposing: Primary screen for BT-12 cells (AID 1347101); note: nearly all actives have a fitted effect of over 25% in size
Summary of the method: (§2)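 Cells (500-1,000/well) rested 5 h, then received compounds for 48 h; metabolically active cells were measured by CellTiter-Glo luminescence. Final concentrations spanned up to 46 µM (MIPE, 11-point) or 0.59 nM-46 µM (NPC, 8-point) in primary screens, 11-point in follow-ups.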

[4] = qHTS of pediatric cancer cell lines to identify multiple opportunities for drug repurposing: Primary screen for Rh18 cells (AID 1347102); note: nearly all actives have a fitted effect of over 65% in size
Summary of the method: as §2

[5] = qHTS of pediatric cancer cell lines to identify multiple opportunities for drug repurposing: Primary screen for OHS-50 cells (AID 1347103); note: nearly all actives have a fitted effect of over 40% in size
Summary of the method: as §2

[6] = qHTS of pediatric cancer cell lines to identify multiple opportunities for drug repurposing: Primary screen for RD cells (AID 1347104); note: nearly all actives have a fitted effect of over 55% in size
Summary of the method: as §1

[7] = qHTS of pediatric cancer cell lines to identify multiple opportunities for drug repurposing: Primary screen for MG 63 (6-TG R) cells (AID 1347105); note: nearly all actives have a fitted effect of over 50% in size
Summary of the method: as §1

[8] = qHTS of pediatric cancer cell lines to identify multiple opportunities for drug repurposing: Primary screen for control Hh wild type fibroblast cells (AID 1347106);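 note: series mostly up to about 46 µM; a drop in luminescence marks cytotoxicity and a rise apparent proliferation; nearly all actives have a fitted effect of over 55% in size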
Summary of the method: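 Cells (500-1,000/well) in growth media were settled 5 h at 37 degrees C, then given compounds for 48 h. Viability was read as CellTiter-Glo luminescence. Primary runs used MIPE at 11 points (0.78 nM-46 µM) and NPC at 8 points (0.59 nM-46 µM); follow-ups used 11 points.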

[9] = qHTS of pediatric cancer cell lines to identify multiple opportunities for drug repurposing: Primary screen for Rh30 cells (AID 1347107); note: series mostly up to about 46 µM; nearly all actives have a fitted effect of over 75% in size
Summary of the method: as §2

[10] = qHTS of pediatric cancer cell lines to identify multiple opportunities for drug repurposing: Primary screen for Rh41 cells (AID 1347108);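 note: series mostly up to about 46 µM; luminescence drop marks cytotoxic hits; nearly all actives have a fitted effect of over 70% in size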
Summary of the method: as §1

[11] = qHTS of pediatric cancer cell lines to identify multiple opportunities for drug repurposing: Primary screen for SK-N-SH cells (AID 1347098); note: nearly all actives have a fitted effect of over 65% in size
Summary of the method: as §2

[12] = qHTS of pediatric cancer cell lines to identify multiple opportunities for drug repurposing: Primary screen for LAN-5 cells (AID 1347100)
Summary of the method: as §2

[13] = qHTS of pediatric cancer cell lines to identify multiple opportunities for drug repurposing: Confirmatory screen for NB1643 cells (AID 1347109); note: nearly all actives have a fitted effect of over 45% in size; note: potency is the fitted concentration of half-maximal effect
Summary of the method: as §2

[14] = qHTS of pediatric cancer cell lines to identify multiple opportunities for drug repurposing: Confirmatory screen for A673 cells (AID 1347110);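 note: potency is the fitted concentration of half-maximal effect; cells exposed to compound for 48 h before the viability read; nearly all actives have a fitted effect of over 65% in size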
Summary of the method: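 A673 cells at 500-1,000 cells/well were dosed 5 h after plating, in dilution series up to 46 uM final; primary runs used 8 or 11 points and confirmatory runs used 11 points. Viability was read by CellTiter-Glo luminescence after 48 h, against DMSO and 2.3 uM bortezomib controls.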

[15] = qHTS of pediatric cancer cell lines to identify multiple opportunities for drug repurposing: Confirmatory screen for BT-12 cells (AID 1347112); note: nearly all actives have a fitted effect of over 55% in size
Summary of the method: as §2

[16] = qHTS of pediatric cancer cell lines to identify multiple opportunities for drug repurposing: Confirmatory screen for LAN-5 cells (AID 1347113); note: nearly all actives have a fitted effect of over 65% in size; note: potency is the fitted concentration of half-maximal effect
Summary of the method: as §2

[17] = qHTS of pediatric cancer cell lines to identify multiple opportunities for drug repurposing: Confirmatory screen for NB-EBc1 cells (AID 1347115);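 note: potency is the fitted concentration of half-maximal effect; cells exposed to compound for 48 h before the viability read; nearly all actives have a fitted effect of over 45% in size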
Summary of the method: as §2

[18] = qHTS of pediatric cancer cell lines to identify multiple opportunities for drug repurposing: Confirmatory screen for SJ-GBM2 cells (AID 1347116); note: potency is the fitted concentration of half-maximal effect; nearly all actives have a fitted effect of over 60% in size
Summary of the method: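 Viability measured as metabolically active cells via CellTiter-Glo luminescence following 48 hours of compound exposure, 11-point dilutions in confirmatory testing. 500-1,000 cells/well plated 5 hours before dosing; controls were DMSO and 2.3 µM bortezomib.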

[19] = qHTS of pediatric cancer cell lines to identify multiple opportunities for drug repurposing: Confirmatory screen for BT-37 cells (AID 1347117); note: potency is the fitted concentration of half-maximal effect; nearly all actives have a fitted effect of over 55% in size
Summary of the method: as §2

Measured: Potency

Cc1c(F)cc2c(=O)c(C(=O)O)cn3c2c1CCC3C (stereo unspecified)
inactive: [1] | [2] | [3] | [4] | [5] | [6] | [7] | [8] | [9] | [10]

CC(=O)OCC(=O)[C@@]1(O)CCC2C3CCC4=CC(=O)CC[C@]4(C)C3[C@@H](O)C[C@@]21C (stereo partly specified)
active: [14] 16.5 µM
inactive: [11] | [2] | [12] | [3] | [4] | [6] | [7] | [8] | [9] | [10] | [13] | [15] | [16]

COCCc1ccccn1
inactive: [11] | [2] | [12] | [3] | [4] | [5] | [6] | [7] | [8] | [9] | [10]

COc1ccc(OC(=O)N(CC(=O)O)Cc2ccc(OCCc3nc(-c4ccccc4)oc3C)cc2)cc1
inactive: [11] | [2] | [12] | [3] | [4] | [5] | [6] | [7] | [8] | [9] | [10]

O=c1[nH]c(=O)n([C@H]2O[C@H](CO)[C@@H](O)[C@@H]2O)cc1/C=C\Br
inactive: [11] | [2] | [12] | [3] | [4] | [5] | [6] | [7] | [8] | [9] | [10]

CC(=O)Nc1c(I)c(NC(C)=O)c(I)c(C(=O)O)c1I
inactive: [11] | [2] | [12] | [3] | [4] | [5] | [6] | [8] | [9] | [10]

COc1cc(OC)nc(O[C@H](C(=O)O)C(OC)(c2ccccc2)c2ccccc2)n1
inactive: [11] | [2] | [12] | [3] | [4] | [5] | [6] | [7] | [8] | [10]

C[N+](C)(CCOc1ccccc1)Cc1cccs1
inactive: [11] | [2] | [12] | [3] | [4] | [6] | [8] | [9]

Cc1ccc(C(C)OC(=O)C2(C)CCC(C(=O)O)C2(C)C)cc1 (stereo unspecified)
inactive: [11] | [2] | [12] | [3] | [4] | [5] | [6] | [7] | [8] | [9] | [10]

CCOc1ccccc1OCC1CNCCO1 (stereo unspecified)
inactive: [11] | [2] | [12] | [3] | [4] | [5] | [6] | [7] | [9]

CN(C)CCCOC1(Cc2ccccc2)CCCCCC1
inactive: [11] | [2] | [12] | [3] | [4] | [6] | [7] | [8] | [9] | [10]

COC(=O)/C=C(/C)N
inactive: [11] | [2] | [12] | [3] | [4] | [5] | [6] | [7] | [9] | [10]

Cc1ncc(CO)c(CO)c1O
inactive: [11] | [2] | [12] | [3] | [4] | [5] | [6] | [7] | [8] | [9] | [10]

CCN(CC)C(=O)C1CN2CCc3cc(OC)c(OC)cc3C2CC1OC(C)=O (stereo unspecified)
inactive: [11] | [2] | [12] | [3] | [5] | [6] | [7] | [8] | [9] | [10]

N[C@@H](Cc1cc(I)c(O)c(I)c1)C(=O)O
inactive: [11] | [2] | [12] | [3] | [5] | [6] | [7] | [8] | [9] | [10]

CO/N=C(/C(=O)N[C@@H]1C(=O)N2C(C(=O)OCOC(=O)C(C)(C)C)=C(C)CS[C@H]12)c1csc(N)n1
inactive: [11] | [2] | [12] | [3] | [4] | [5] | [6] | [7] | [8] | [9] | [10]

CCOC(=O)CN1CCCC1=O
inactive: [11] | [2] | [12] | [3] | [4] | [5] | [6] | [7] | [10]

C[C@H]1C[C@H]2[C@@H]3CCC4=CC(=O)C=C[C@]4(C)[C@H]3C(=O)C[C@]2(C)[C@@]1(O)C(=O)CO
inactive: [11] | [2] | [12] | [3] | [4] | [6] | [7] | [8] | [9] | [10]
active: [13] 2.61 µM | [16] 2.93 µM | [17] 8.27 µM | [18] 4.65 µM | [19] 2.93 µM

O=C(Nc1ccc(S(=O)(=O)N2CCOCC2)cc1)c1cc(Cl)ccc1NS(=O)(=O)c1ccc(Cl)s1
inactive: [11] | [2] | [12] | [3] | [4] | [5] | [6] | [8] | [9] | [10]
